Measurements: publication PMC5540273 (PLoS ONE, 2017)

Assays:
Conditions in all cases: concentration: 1 μM, replicates: in singlicate; n = 1
CSK = tested on: CSK
CSNK1A1L = tested on: CSNK1A1L
CSNK1A1 = tested on: CSNK1A1
CSNK1D = tested on: CSNK1D
CSNK1E = tested on: CSNK1E
CSNK1G1 = tested on: CSNK1G1
CSNK1G2 = tested on: CSNK1G2
CSNK1G3 = tested on: CSNK1G3
CSNK2A1 = tested on: CSNK2A1
CSNK2A2 = tested on: CSNK2A2
CTK = tested on: T1, CTK
T1 construct: gene MATK

DAPK1 = tested on: DAPK1
DAPK2 = tested on: DAPK2
DAPK3 = tested on: DAPK3
DCAMKL1 = tested on: T2, DCAMKL1
T2 construct: gene DCLK1

DCAMKL2 = tested on: T3, DCAMKL2
T3 construct: gene DCLK2

DCAMKL3 = tested on: T4, DCAMKL3
T4 construct: gene DCLK3

DDR1 = tested on: DDR1
DDR2 = tested on: DDR2
DLK = tested on: T5, DLK
T5 construct: gene MAP3K12
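Further: KINOMEscan kinase panel screen.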

SMILES | %Inh (CSK) [%] | %Inh (CSNK1A1L) [%] | %Inh (CSNK1A1) [%] | %Inh (CSNK1D) [%] | %Inh (CSNK1E) [%] | %Inh (CSNK1G1) [%] | %Inh (CSNK1G2) [%] | %Inh (CSNK1G3) [%] | %Inh (CSNK2A1) [%] | %Inh (CSNK2A2) [%] | %Inh (CTK) [%] | %Inh (DAPK1) [%] | %Inh (DAPK2) [%] | %Inh (DAPK3) [%] | %Inh (DCAMKL1) [%] | %Inh (DCAMKL2) [%] | %Inh (DCAMKL3) [%] | %Inh (DDR1) [%] | %Inh (DDR2) [%] | %Inh (DLK) [%]
COc1ccc(CSc2nnc(-c3ccc4nccn4c3)o2)cc1C(F)(F)F | 0 | 0 | 18 | 0 | 0 | 15 | 0 | 0 | 0 | 21 | 0 | 0 | 0 | 1 | 8 | 0 | 0 | 13 | 0 | 0
O=C(Nc1n[nH]c2nc(-c3ccco3)c(Br)cc12)C1CCN(Cc2ccccc2)C1.O=C(O)[C@H](O)[C@@H](O)C(=O)O (stereo not shown) [SB-742034] | 11 | 8 | 21 | 28 | 0 | 4 | 32 | 0 | 22 | 37 | 71 | 0 | 28 | 17 | 14 | 7 | 20 | 0 | 0 | 0
COc1ccc(CSc2nnc(-c3ccc4ncsc4c3)o2)cc1C(F)(F)F | 0 | 0 | 0 | 0 | 0 | 0 | 0 | 0 | 0 | 2 | 5 | 10 | 4 | 0 | 9 | 0 | 0 | 14 | 12 | 0
Cn1cncc1-c1cc2c(Nc3ccc(OCc4ccccc4)cc3)ncnc2cn1 [GW281179] | 4 | 4 | 0 | 19 | 24 | 9 | 0 | 24 | 0 | 9 | 0 | 0 | 0 | 7 | 20 | 14 | 0 | 9 | 0 | 27
Cn1cncc1C(=O)NC1CCN(c2ccnc(Nc3ccc(F)cc3)n2)C1 (stereo not shown) [GSK1379717] | 9 | 0 | 0 | 0 | 0 | 0 | 0 | 17 | 0 | 0 | 0 | 13 | 0 | 5 | 0 | 0 | 0 | 7 | 0 | 0
COC(=O)c1cccc(NC(=O)NC2CCN(c3ccnc(Nc4ccc(F)cc4)n3)C2)c1 (stereo not shown) [GSK1379725] | 0 | 3 | 0 | 21 | 7 | 0 | 0 | 9 | 0 | 0 | 0 | 0 | 0 | 0 | 0 | 0 | 12 | 0 | 0 | 0
CS(=O)(=O)CCNCc1nc(-c2ccc3ncnc(Nc4ccc5c(cnn5Cc5ccccc5)c4)c3c2)cs1.Cl.Cl [GW569716] | 0 | 0 | 0 | 2 | 21 | 1 | 0 | 3 | 0 | 37 | 0 | 0 | 0 | 0 | 9 | 0 | 4 | 0 | 24 | 53
CSc1ccc(-c2nc3n(c2-c2ccncc2)CCC3)cc1 [SKF-105561] | 0 | 5 | 5 | 6 | 7 | 0 | 0 | 1 | 8 | 0 | 21 | 29 | 0 | 0 | 3 | 0 | 21 | 75 | 60 | 0
Cc1ccc(NC(=O)Nc2ccccc2F)cc1-c1ccc(C(=O)Nc2ccncc2)cc1 [GSK1398477] | 0 | 20 | 0 | 12 | 16 | 18 | 32 | 28 | 19 | 18 | 0 | 0 | 17 | 0 | 0 | 40 | 26 | 97 | 55 | 0
Nc1nccc(-c2c(-c3ccc(F)cc3)ncn2C2CCN(Cc3ccccc3)CC2)n1 [SB-219980] | 0 | 49 | 95.1 | 94.1 | 99.4 | 0 | 0 | 0 | 0 | 6 | 11 | 0 | 0 | 0 | 0 | 0 | 13 | 86 | 74 | 0
COc1ccc(Nc2nccc(N3CCC(NC(=O)c4cc5ccccc5s4)C3)n2)cc1 (stereo not shown) [GSK1379738] | 2 | 2 | 0 | 9 | 34 | 0 | 0 | 17 | 5 | 0 | 0 | 0 | 0 | 25 | 14 | 0 | 0 | 80 | 23 | 28
